Source: PubChem BioAssay (NCATS)
Results filed as inconclusive are left out. Where a call stands in place of a potency, no number is given. The source made the active and inactive calls. Calls follow the shape of the dose curve; as a rule, active = well fitted curve in the direction sought with a large enough effect; inconclusive = small, poorly fitted or top-dose-only effect, or another doubt; inactive = no such curve, though single readings can be large; an effect the other way counts as inactive or inconclusive.

Legend:
[1] = test system: HEK293; test: Cytotoxic Profiling of Annotated Libraries Using Quantitative High-Throughput Screening (AID 1296008); details: Five cell lines viability, CellTiter-Glo ATP luminescence, 48-72 h; max response: active compounds read low; also: nearly all actives have a fitted effect of over 60% in size; also: potency is read from the fitted curve at half-maximal effect
How it was run: (§1)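 Cytotoxicity was measured as CellTiter-Glo ATP luminescence, read after 10 min at room temperature. Compound treatment of the cells lasted 48 or 72 hr at 37 degrees Celsius in a qHTS format.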

[2] = test system: HaCat; test: as above; details: Five cell lines viability, CellTiter-Glo ATP luminescence, 48-72 h; max response: active compounds read low
How it was run: as §1

[3] = test system: KB-3-1; test: as above; details: Five cell lines viability, CellTiter-Glo ATP luminescence, 48-72 h; max response: active compounds read low
How it was run: as §1

[4] = test system: NIH3T3; test: as above; details: Five cell lines viability, CellTiter-Glo ATP luminescence, 48-72 h; max response: active compounds read low
How it was run: as §1

[5] = test system: C33A; test: Primary qHTS to identify gynecologic anti-cancer compounds using libraries of approved drugs and bioactive compounds (AID 1345084); details: Gynecologic cancer cell panel viability, ATPlite luminescence, 48 h; series mostly up to 57.5 µM; also: nearly all actives have a fitted effect of over 55% in size
How it was run: (§2)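 Measured: luminescence after ATPlite addition (15 min, RT). Exposure: 48 h, 37 C, 5% CO2.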

[6] = test system: CAOV3; test: as above; details: Gynecologic cancer cell panel viability, ATPlite luminescence, 48 h; series mostly up to 57.5 µM
How it was run: as §2

[7] = test system: CASKI; test: as above; details: Gynecologic cancer cell panel viability, ATPlite luminescence, 48 h; series mostly up to 57.5 µM
How it was run: as §2

[8] = test system: Es-2; test: as above; details: Gynecologic cancer cell panel viability, ATPlite luminescence, 48 h; series mostly up to 57.5 µM
How it was run: as §2

[9] = test system: HeLa; test: as above; details: Gynecologic cancer cell panel viability, ATPlite luminescence, 48 h; series mostly up to 57.5 µM
How it was run: as §2

[10] = test system: Hek293T; test: as above; details: Gynecologic cancer cell panel viability, ATPlite luminescence, 48 h, control line for the selectivity index; series mostly up to 57.5 µM
How it was run: as §2

[11] = test system: JEG-3; test: as above; details: Gynecologic cancer cell panel viability, ATPlite luminescence, 48 h; series mostly up to 57.5 µM
How it was run: as §2

Row | Structure (SMILES) | max response [1] | max response [2] | max response [3] | max response [4] | Potency [5] | Potency [6] | Potency [7] | Potency [8] | Potency [9] | Potency [10] | Potency [11] | outcome [3] | Potency [1] | activity change, negative = cytotoxicity [5] | activity change, negative = cytotoxicity [6] | activity change, negative = cytotoxicity [7] | activity change, negative = cytotoxicity [8] | activity change, negative = cytotoxicity [9] | activity change, negative = cytotoxicity [10] | activity change, negative = cytotoxicity [11]
1 | O=S(=O)(c1ccc(S(=O)(=O)n2cnc3ccccc32)cc1)N1CCCCCC1 | -10.3% (inactive) | -9.6% (inactive) | 6.01% (inactive) | -4.79% (inactive) | inactive | inactive | inactive | inactive | inactive | inactive | inactive | – | – | – | – | – | – | – | – | –
2 | OC[C@@]1(O)CO[C@@H](OC[C@H]2O[C@@H](Oc3c[nH]c4ccccc34)[C@H](O)[C@@H](O)[C@@H]2O)[C@@H]1O | -21.5% (inactive) | -26.1% (inactive) | -0.625% (inactive) | 1.55% (inactive) | inactive | inactive | inactive | inactive | inactive | inactive | inactive | – | – | – | – | – | – | – | – | –
3 | CC(=O)OC[C@]12[C@H](OC(C)=O)C(=O)[C@@H]3[C@@H](OC(C)=O)[C@@]14O[C@@]3(C)COC(=O)c1cccnc1[C@@H](C)[C@H](C)C(=O)O[C@@H]([C@H](O)[C@@H]2OC(C)=O)[C@]4(C)O | -0.596% (inactive) | -0.606% (inactive) | -8.82% (inactive) | -21% (inactive) | inactive | inactive | inactive | inactive | inactive | inactive | inactive | – | – | – | – | – | – | – | – | –
4 | CC(C)(O)CC(CO)NC(=O)CC(O)CC(=O)Cc1ccccc1 (stereo not given) | 0.672% (inactive) | 3.84% (inactive) | 2.2% (inactive) | 2.22% (inactive) | inactive | inactive | inactive | inactive | inactive | inactive | inactive | – | – | – | – | – | – | – | – | –
5 | O=C(O)c1cc(-c2c(-c3ccccc3)nn3ccccc23)n[nH]c1=O | -2.65% (inactive) | -37.3% (inactive) | – | -3.95% (inactive) | inactive | inactive | inactive | inactive | inactive | inactive | inactive | inactive | – | – | – | – | – | – | – | –
6 | CC(=O)OCC1(O)CCC2C(COC3OC(CO)C(O)C(O)C3OC(=O)/C=C/c3ccc(O)cc3)=COC(OC(=O)CC(C)C)C21 (stereo not given) | -11% (inactive) | -35.1% (inactive) | – | 3.4% (inactive) | inactive | inactive | inactive | inactive | inactive | inactive | inactive | inactive | – | – | – | – | – | – | – | –
7 | N[C@H]1Cc2ccccc2N(O)C1=O | – | -0.256% (inactive) | -13.7% (inactive) | -9.2% (inactive) | inactive | inactive | inactive | inactive | inactive | inactive | inactive | – | 25.9 µM (active) | – | – | – | – | – | – | –
8 | COC(=O)c1ccc(OC(CO)C(O)c2ccc(O)c(OC)c2)c(OC)c1 (stereo not given) | 1.51% (inactive) | 1.74% (inactive) | -5.47% (inactive) | -1.03% (inactive) | inactive | inactive | inactive | inactive | inactive | inactive | inactive | – | – | – | – | – | – | – | – | –
9 | C=CC(C)(O)CC[C@H]1C(=C)CCC2[C@](C)(C(=O)O)CCC[C@@]21C (stereo not given in full) | -3.52% (inactive) | -5.99% (inactive) | 0.39% (inactive) | 2.59% (inactive) | inactive | inactive | inactive | inactive | inactive | inactive | inactive | – | – | – | – | – | – | – | – | –
10 | CC1=CC(=O)CC2C1(O)CCC(C)C21CC(c2ccoc2)OC1=O (stereo not given) | -14.1% (inactive) | -50.8% (inactive) | -1.68% (inactive) | -0.573% (inactive) | inactive | inactive | inactive | inactive | inactive | inactive | inactive | – | – | – | – | – | – | – | – | –
11 | C[C@@H]1O[C@@H](O[C@@H]2[C@@H](O)[C@H](O[C@H]3[C@H](O[C@H]4CC[C@@]5(C)C(CC[C@]6(C)C5CC=C5[C@@H]7CC(C)(C)CC[C@]7(C(=O)O[C@@H]7O[C@H](CO)[C@@H](O)[C@H](O)[C@H]7O[C@@H]7O[C@@H](C)[C@H](O[C@@H]8O[C@@H](C)[C@H](O)[C@@H](O)[C@H]8O)[C@@H](O)[C@H]7O)CC[C@]56C)[C@@]4(C)CO)O[C@H](C(=O)O)[C@@H](O)[C@@H]3O)O[C@H](CO)[C@H]2O)[C@H](O)[C@H](O)[C@H]1O (stereo not given in full) | -2.3% (inactive) | 4.58% (inactive) | 5.11% (inactive) | 2.85% (inactive) | – | – | – | – | – | – | – | – | – | 0.245% [at 6.55 µM] (inactive) | 5.38% [at 6.55 µM] (inactive) | 3.98% [at 6.55 µM] (inactive) | -0.113% [at 6.55 µM] (inactive) | 1.1% [at 6.55 µM] (inactive) | 2.2% [at 6.55 µM] (inactive) | 8.58% [at 6.55 µM] (inactive)
12 | C=C1CCCC2(C)CC3(OC)OC(=O)C(C)=C3CC12 (stereo not given) | 3.93% (inactive) | 2.5% (inactive) | -2.16% (inactive) | -10.6% (inactive) | inactive | inactive | inactive | inactive | inactive | inactive | inactive | – | – | – | – | – | – | – | – | –
13 | CC(C)S(=O)(=O)NC[C@H](C)c1ccc(NC(=O)c2cc(F)cc(F)c2)cc1 | -6.11% (inactive) | -5.79% (inactive) | 3.14% (inactive) | 3.47% (inactive) | inactive | inactive | inactive | inactive | inactive | inactive | inactive | – | – | – | – | – | – | – | – | –
14 | O=C(/C=C/c1ccc(O)cc1)N[C@@H](Cc1ccc(O)cc1)C(=O)O | -7.32% (inactive) | 1.92% (inactive) | -2.01% (inactive) | 1.16% (inactive) | inactive | inactive | inactive | inactive | inactive | inactive | inactive | – | – | – | – | – | – | – | – | –
15 | Cc1ccc(Cc2c(C)nc3nc(SCC(=O)NCCN4CCNCC4)nn3c2C)cc1 | 2.24% (inactive) | -12.4% (inactive) | – | -3.32% (inactive) | inactive | inactive | inactive | inactive | inactive | inactive | inactive | inactive | – | – | – | – | – | – | – | –
16 | CC1=CC2/C=C(\C)CC[C@@H](O)[C@@H](O)[C@@H]3O[C@@H]3C(=O)[C@]23C(=O)N[C@@H](CC(C)C)[C@@H]3[C@@H]1C (stereo not given in full) | 1.09% (inactive) | -27.7% (inactive) | -2.72% (inactive) | 1.23% (inactive) | inactive | inactive | inactive | inactive | inactive | inactive | inactive | – | – | – | – | – | – | – | – | –
17 | O=C1C=CC(O)(/C=C/C(=O)OC[C@H]2O[C@@H](Oc3ccc(O)cc3)[C@H](O)[C@@H](O)[C@@H]2O)C=C1 | -4.12% (inactive) | 4.51% (inactive) | -7.33% (inactive) | -0.599% (inactive) | inactive | inactive | inactive | inactive | inactive | inactive | inactive | – | – | – | – | – | – | – | – | –
18 | CC(C)[N+]1(C)C2CCC1CC(OC(=O)C(CO)c1ccccc1)C2 (stereo not given) | -4.72% (inactive) | -18.4% (inactive) | -2.64% (inactive) | -9.66% (inactive) | inactive | inactive | inactive | inactive | inactive | inactive | inactive | – | – | – | – | – | – | – | – | –
19 | C=C[C@H]1CN2CC[C@H]1C[C@@H]2C(O)c1ccnc2ccc(OC)cc12 (stereo not given in full) | -7.03% (inactive) | 2.46% (inactive) | 4.51% (inactive) | 3.58% (inactive) | inactive | inactive | inactive | inactive | inactive | inactive | inactive | – | – | – | – | – | – | – | – | –
20 | CC(C)(O)/C=C/C1=CC(=O)[C@@](C)(O)C[C@H]1O | -6.16% (inactive) | 4.28% (inactive) | 7.85% (inactive) | -2.07% (inactive) | inactive | inactive | inactive | inactive | inactive | inactive | inactive | – | – | – | – | – | – | – | – | –
21 | O=C(/C=C\c1ccc(O)cc1)N[C@@H](Cc1ccc(O)cc1)C(=O)O | 1.95% (inactive) | -12.4% (inactive) | 1.07% (inactive) | -0.22% (inactive) | inactive | inactive | inactive | inactive | inactive | inactive | inactive | – | – | – | – | – | – | – | – | –
22 | CN1CCc2nc(C(=O)N[C@@H]3C[C@@H](C(=O)N(C)C)CC[C@@H]3NC(=O)C(=O)Nc3ccc(Cl)cn3)sc2C1 | -78.6% (inactive) | -24.6% (inactive) | -42% (inactive) | -49.4% (inactive) | inactive | inactive | inactive | inactive | inactive | inactive | inactive | – | – | – | – | – | – | – | – | –
23 | CC(C)c1ccc2c(c1)C(=O)CC1[C@@](C)(C(=O)O)CCC[C@]21C (stereo not given in full) | 3.51% (inactive) | -7.44% (inactive) | -10.5% (inactive) | 0.286% (inactive) | inactive | inactive | inactive | inactive | inactive | inactive | inactive | – | – | – | – | – | – | – | – | –
24 | C1CCC[C@H]2CCCN3CC[C@@H](CCCCCC[C@@H]4CCCN5CC[C@@H](CC1)O[C@@H]45)O[C@@H]23 | 4.46% (inactive) | -0.73% (inactive) | 8.9% (inactive) | 2.62% (inactive) | – | – | – | – | – | – | – | – | – | 6.95% [at 0.155 µM] (inactive) | 1.15% [at 0.155 µM] (inactive) | -13.7% [at 0.155 µM] (inactive) | 2.67% [at 0.155 µM] (inactive) | 18.4% [at 0.155 µM] (inactive) | 4.56% [at 0.155 µM] (inactive) | -9.47% [at 0.155 µM] (inactive)
25 | COC(=O)N[C@H](C(=O)N1[C@@H]2CC[C@@H](C2)[C@H]1c1nc2ccc(-c3ccc4c(c3)C(F)(F)c3cc(-c5cnc([C@@H]6CCC7(CC7)N6C(=O)[C@@H](NC(=O)OC)C(C)C)[nH]5)ccc3-4)cc2[nH]1)C(C)C | – | -33.1% (inactive) | -8.63% (inactive) | -14.9% (inactive) | inactive | inactive | inactive | inactive | inactive | inactive | inactive | – | 3.99 µM (active) | – | – | – | – | – | – | –
